Experimental data reported in PubChem BioAssay (NCI).
The panel holds about 83,000 compounds, 20% with a hit somewhere; the sample as a whole holds those more often.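 Testing used 96-well plates and a 48-hour single-concentration exposure. Example: -40 means 40% of the starting cells died.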 Values without a mark were called inactive. Activity calls are given as the source filed them. How the source made its calls: active means growth percent below 10; inactive means the rest.

Tests used:
Experiment in all cases: NCI-60 one-dose screen, 48 h (100 = growth as untreated, 0 = no growth, -100 = all killed)
Conditions in all cases: 10 µM unless noted
[1] = test system: DU-145 prostate
[2] = test system: K-562 leukemia
[3] = test system: MALME-3M melanoma
[4] = test system: MDA-MB-231 breast
[5] = test system: RXF 393 renal
[6] = test system: SF-268 CNS
[7] = test system: SF-295 CNS
[8] = test system: SF-539 CNS
[9] = test system: UACC-257 melanoma
[10] = test system: M14 melanoma

SMILES	growth [1]	growth [2]	growth [3]	growth [4]	growth [5]	growth [6]	growth [7]	growth [8]	growth [9]	growth [10]
CC(=C(c1ccc(OCCCN(C)C)cc1)c1ccc(OCCCN(C)C)cc1)c1ccc(Cl)cc1	98%	-13.5% (active)	85.8%	95.4%	80.6%	91.7%	95.2%	81.7%	100%	92.7%
CCc1cc(O)ccc1Nc1cc(-c2ccc(-n3cccn3)cc2)[nH]n1	71.5%	18.9%	110%	92.9%	108%	66%	36.5%	79.4%	70%	47.4%
Brc1cc(-c2cc(-c3ccc4c(c3)OCCO4)[nH]n2)cs1	54.2%	15%	35.5%	51.6%	47.5%	62.6%	41.7%	41%	76.4%	35%
CN1CCN(Cc2ccc(NC(=O)c3cncc(C#Cc4cnc5ccc(NCCO)nn45)c3)cc2C(F)(F)F)CC1	-2.12% (active)	5.38% (active)	-69.7% (active)	1.53% (active)	-74.3% (active)	-40.9% (active)	16.6%	-74.4% (active)	-6.58% (active)	-70.9% (active)
COc1ccc([C@@H]2C(=O)N(c3cc(OC)c(OC)c(OC)c3)[C@H]2c2ccc(OC)c(O)c2)cc1	10.9%	12.7%	69.5%	28.8%	16.7%	25.2%	17.9%	5.74% (active)	56.6%	12.6%
COc1ccc(/C=N\NC(=O)c2cnn(CC(O)c3ccccc3)c2N)cc1OCc1ccc(Cl)cc1 (stereo not given)	55.3%	60.2%	65.2%	67%	41.8%	91.6%	56.9%	69.4%	85%	68.4%
CC1=C(C)C(=O)C(Nc2cccc(C)c2)=C(Br)C1=O	104%	2.13% (active)	117%	67.8%	106%	100%	100%	98.2%	84.8%	104%
Brc1ccc(-c2cc(-c3ccc4c(c3)OCCO4)n[nH]2)s1	39.8%	12.4%	45.8%	41.9%	32%	62.4%	18.4%	23.5%	75.1%	21.3%
Brc1ccc(-c2cc(-c3ccc4c(c3)OC=CO4)n[nH]2)s1	99.1%	31.5%	70.3%	90.8%	101%	89%	82.6%	85.2%	90.7%	75.3%
COc1ccc(C2c3[nH]c4ccc(Cl)cc4c3CCN2c2oc(CO)nc2C#N)cc1 (stereo not given)	57.3%	19.5%	72.1%	59.7%	62.8%	53.6%	45.6%	40.3%	67.5%	53.5%
COC(=O)c1cccc(NC2=C(Cl)C(=O)C(C)=C(C)C2=O)c1	110%	5.25% (active)	95.8%	36.5%	104%	97.4%	108%	99.3%	108%	92.3%
Fc1cc(F)cc(NNC(=S)c2ccccc2)c1	58%	29.4%	85.3%	66.5%	-11% (active)	55%	52.5%	66.6%	73.8%	30.2%
O=C(CSc1nnc(-c2ccc(Cl)cc2)n1-c1ccccc1)Nc1ccccc1Cl	68.4%	67.1%	79.2%	44.8%	74%	81.5%	31.5%	52.1%	95.1%	78.2%
COc1cccc2c1C=CC1(O2)Oc2cccc(OC)c2C=C1C (stereo not given)	31.5%	8.28% (active)	60.4%	0.892% (active)	-18.2% (active)	55.3%	6.46% (active)	-9.43% (active)	73.9%	1.02% (active)
CN(C)CCCOc1ccc(C(=C(c2ccccc2)C2CCCC2)c2ccc(OCCCN(C)C)cc2)cc1	-99% (active)	-4.67% (active)	-89.6% (active)	-86.4% (active)	-83.1% (active)	-81.9% (active)	-82% (active)	-89.4% (active)	-88.7% (active)	-80.7% (active)
CN(C)CCNc1ccc2ncc(C#Cc3cncc(C(=O)Nc4ccc(CN5CCN(C)CC5)c(C(F)(F)F)c4)c3)n2n1	18.9%	2.29% (active)	17.4%	-18.2% (active)	-75.1% (active)	-50.9% (active)	45.2%	-71.8% (active)	74.9%	54.1%
Cc1ccc(S(=O)(=O)NCCCNc2nc(Nc3ccc(N4CCN(C)CC4)cc3)nc3ccsc23)cc1	42.7%	13.3%	-87.9% (active)	23%	-59.3% (active)	42%	-41.6% (active)	-80.8% (active)	-73.2% (active)	-69.6% (active)
CN1CCN(c2ccc(C(=O)/C=C/c3cc(F)cc(C(F)(F)F)c3)cc2)CC1	49.6%	11.1%	91.7%	72.9%	70.5%	82.8%	88.6%	59.5%	91.1%	92.2%
CCN1CCN(c2ccc(NC(=O)Nc3ccc4c(ccn4-c4ccnc(C(=O)NC)c4)c3)cc2C(F)(F)F)CC1	86%	-9.49% (active)	-65.2% (active)	58.1%	-30.7% (active)	83.9%	-47.1% (active)	-55.3% (active)	96.7%	17.9%
C#CCN(C)CCCOc1ccc(NC(=O)CCCCCCC(=O)NO)cc1Cl	26.3%	18.5%	21.1%	16.3%	-44.3% (active)	39.3%	7.83% (active)	20.3%	25.6%	23%
COc1cc(NC(=O)Nc2cccc(-c3cc(=O)c4c(OC)c(OC)c(OC)cc4o3)c2)cc(OC)c1OC	39.2%	40%	52.6%	47.3%	15.2%	49.4%	47.1%	47.9%	74.1%	55.3%
CCNCCOc1ccc(/C(=C(/CC)c2ccc(Cl)cc2)c2ccc(OCCCN(C)C)cc2)cc1	-91.7% (active)	0.0244% (active)	-85.1% (active)	-87.2% (active)	-92.1% (active)	-66.7% (active)	-85.8% (active)	-93.9% (active)	-82.8% (active)	-86.9% (active)
CC1(C)CC[C@]2(C(=O)NCCCCCCN(CCCN)CCCN)CC[C@]3(C)C(=CC[C@@H]4[C@@]5(C)CC[C@H](O)C(C)(C)[C@@H]5CC[C@]43C)[C@@H]2C1	107%	109%	103%	93.7%	113%	97.2%	105%	102%	97.6%	105%
Cn1cc(-c2cc3ncnc(Nc4ccc(CC(=O)Nc5nc(C(C)(C)C)cs5)cc4)c3s2)cn1	38%	16.2%	55.9%	45.6%	26.4%	56.2%	69.6%	29.1%	79.1%	41.5%
CCOC(=O)c1ccccc1NC1=C(Cl)C(=O)c2nc(C)ccc2C1=O	112%	89.6%	107%	90.3%	102%	99.2%	110%	96.1%	99.2%	109%
Cc1ccc2c(n1)C(=O)C(Cl)=C(Nc1ccc(C(=O)OC(C)(C)C)cc1)C2=O	97.9% [9.25 µM]	0.658% [9.25 µM] (active)	24% [9.25 µM]	53.9% [9.25 µM]	-19.3% [9.25 µM] (active)	87.6% [9.25 µM]	104% [9.25 µM]	100% [9.25 µM]	29.5% [9.25 µM]	61.3% [9.25 µM]
